From the OligoGym collection

target: C1orf114; assay: pooled miR-30 sensor sort-seq; sequence = guide strand; conditions: shRNA
Further: reference of the scale not given here.

In order of rising sensor-assay potency score (higher = more potent):
1. TAGTAGTGTCTTCTAGTGGAGG  -0.965
2. TTCTAGTGGAGGAACTTCCAAA  -0.899
3. TTTGTAGTTCTTTCTGTCGAGG  -0.841
4. TTCTTTCATCTGCTCTTCGTGC  -0.834
5. TTCTTGATTCTGTAGAAGCTTG  -0.732
6. TTCTCCATAATATATCTCCTTA  -0.58
7. TTTTCCATCTCTCTCTACCAGT  -0.549
8. TTCTTGTCCAAAATCATTGGAA  -0.446
9. TTAGCTTCTAGTCGGAGCTGTC  -0.331
10. TTGGTTAATATTCTCTTCCTTC  -0.217
11. TACTATGTCATTCTCTCTCTTT  -0.145
12. TTTTCTTTTGCAACCACGCTTT  -0.00106

target: C1orf115; assay: as above; conditions: shRNA

In order of rising sensor-assay potency score (higher = more potent):
1. TCGTCCGCCGCGCTCGTCCCGC  -1.58
2. TTCCTCCGGTACCTCTTCCTGG  -1.14
3. TTGAGGAATAAACAGCTCCTTA  -1.12
4. TTTTCTCTTCCAAATATGCTGT  -0.444
5. TTCTCTTCCAAATATGCTGTGT  -0.325
6. TCTAGTAACATCCTCTTCCTCC  0.254
7. TTCAAGTCTGAGATGCTCCAGG  0.617
